The nature of assay [1]: qHTS assay to identify aromatase inhibitors - cell viability counter screen (AID 743084;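 further: cells stimulated with testosterone during compound exposure; nearly all actives have a fitted effect of over 55% in size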). (In general: In qHTS, concentration-response curves come from the screen itself.)
For assay [2], the target named is Aryl hydrocarbon receptor (Homo sapiens) (UniProt P35869). Nature of the assay: qHTS assay to identify small molecule that activate the aryl hydrocarbon receptor (AhR) signaling pathway (AID 743085). Further: nearly all actives have a fitted effect of over 15% in size. Further: potency means the concentration at half of the fitted maximal effect.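 On activation: HG2L7.5c1 human HepG2 liver cells with stably integrated DRE-driven firefly reporter; series mostly up to about 70 µM.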 A digest of the protocol:
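AhR agonist activity is inferred from enhanced light output of a DRE-controlled firefly luciferase reporter in HepG2 cells, measured with ONE-Glo following 24 h treatment at 37C.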

Assay [3] is described as follows: qHTS assay to identify small molecule that activate the aryl hydrocarbon receptor (AhR) signaling pathway - cell viability counter screen (AID 743086).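 Further: HepG2 liver cells carrying the AhR DRE luciferase reporter; series mostly up to about 70 µM; nearly all actives have a fitted effect of over 45% in size.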 Put shortly: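 HepG2-AhR-luc (HG2L7.5c1) cells, 4000/well, were preincubated 5 h at 37C, exposed to compound in qHTS format for 24 hr at 37C, then given CellTiter-Fluor for 30 min; viability was read as fluorescence in the reporter wells.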

Assay [4] has as its target Peroxisome proliferator-activated receptor gamma (Homo sapiens) (UniProt P37231). Nature of the assay: qHTS assay to identify small molecule agonists of the peroxisome proliferator-activated receptor gamma (PPARg) signaling pathway (AID 743094; active means well fitted activation curve with a large enough effect in the signal ratio in the repeat runs, not every such curve was filed as active; the % refers to the signal ratio). Put shortly:
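Agonist activity was taken from a beta-lactamase reporter (FRET substrate, 1 h at room temperature) in HEK293H cells carrying a PPARg UAS-bla construct. Compounds in DMSO were incubated 17 h at 37C after a 5 h cell pre-incubation.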

Assay [5] can be described thus: qHTS assay to identify small molecule antagonists of the peroxisome proliferator-activated receptor gamma (PPARg) signaling pathway - cell viability counter screen (AID 743194). Further: nearly all actives have a fitted effect of over 55% in size. A digest of the protocol: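 PPARg-UAS-bla HEK293H cells were plated, rested 5 h at 37 C, then treated with compounds plus rosiglitazone (50 nM final) for 17 h at 37 C; viability was then read by CellTiter-Glo luminescence after 30 min at room temperature.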

Assay [6] is described as follows: qHTS assay for small molecule agonists of the antioxidant response element (ARE) signaling pathway (AID 743202; active means well fitted activation curve with a large enough effect in the signal ratio in the repeat runs, not every such curve was filed as active; the % refers to the signal ratio). Put shortly: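 Following a 16 h, 37 C exposure of reporter HepG2 cells (ARE-driven beta-lactamase, 2,000 cells/well) to compounds, FRET substrate was applied for 2 h at room temperature and fluorescence intensity recorded.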
Assay [7] in a line: qHTS assay for small molecule agonists of the antioxidant response element (ARE) signaling pathway - cell viability counter screen (AID 743203; calls by dose curve; further: nearly all actives have a fitted effect of over 55% in size). Put shortly:
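Viability counter screen: CellTiter-Glo luminescence, read after 30 min at room temperature, in ARE-bla HepG2 wells. Compound exposure lasted 16 h at 37C/5% CO2, following a 5 h pre-incubation of the cells after plating.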

A short description of assay [8]: qHTS assay for small molecule activators of the heat shock response signaling pathway - cell viability counter screen (AID 743209). Further: nearly all actives have a fitted effect of over 50% in size. Put shortly: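 Cytotoxicity counter screen run in the same wells as the heat-shock bla reporter assay: HeLa HSE-bla cells, 5 h compound exposure at 37 C, viability read by CellTiter-Glo luminescence.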
The nature of assay [9]: qHTS assay for small molecule activators of the heat shock response signaling pathway (AID 743210; active means well fitted activation curve with a large enough effect in the signal ratio in the repeat runs, with a control signal flat, not every such curve was filed as active; the % refers to the signal ratio; further: series mostly up to about 63 µM). Put shortly:
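Heat shock element–beta-lactamase HeLa reporter cells; qHTS with compounds for 5 h at 37 C; detection by FRET substrate fluorescence after 2.5 h at RT.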

The nature of assay [10]: qHTS assay to identify small molecule agonists of the peroxisome proliferator-activated receptor delta (PPARd) signaling pathway - cell viability counter screen (AID 743211). Further: nearly all actives have a fitted effect of over 55% in size. Put shortly: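 qHTS cell viability: PPARd-bla HEK293H; 17 h cpd, 37C; CellTiter-Glo, luminescence at 30 min RT.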
Assay [11] can be described thus: qHTS assay to identify small molecule antagonists of the peroxisome proliferator-activated receptor delta (PPARd) signaling pathway - cell viability counter screen (AID 743213). Further: nearly all actives have a fitted effect of over 50% in size. Put shortly: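 Luminescence from CellTiter-Glo, added after the bla read and incubated 30 min at room temperature, gives viability of HEK293H PPARd-bla cells exposed to compounds for 17 h at 37 C with 300 nM L165041.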

The target in assay [12] is Bile acid receptor (Homo sapiens) (UniProt Q96RI1). Put plainly: qHTS assay to identify small molecule antagonists of the farnesoid-X-receptor (FXR) signaling pathway (AID 743217; active means well fitted inhibition curve with a large enough effect in the signal ratio in the repeat runs, not every such curve was filed as active; the % refers to the signal ratio). Put shortly:
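Antagonist mode: chenodeoxycholic acid at 50 uM final stimulates a UAS-driven beta-lactamase reporter in HEK 293T FXR-bla cells during 16 h, 37C compound exposure. Read-out is FRET substrate fluorescence after 2 h at room temperature.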

A short description of assay [13]: qHTS assay to identify small molecule agonists of the farnesoid-X-receptor (FXR) signaling pathway - cell viability counter screen (AID 743218). Further: nearly all actives have a fitted effect of over 45% in size. Put shortly: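 Viability counter screen in the same wells: CellTiter-Glo luminescence, 30 min room-temperature incubation, measured after the beta-lactamase read. Cells were GeneBLAzer FXR-UAS-bla HEK 293T, compound-treated 16 h at 37C.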

Assay [14] concerns the target Bile acid receptor (Homo sapiens) (UniProt Q96RI1). Nature of the assay: qHTS assay to identify small molecule agonists of the farnesoid-X-receptor (FXR) signaling pathway (AID 743220; active means well fitted activation curve with a large enough effect in the signal ratio in the repeat runs, not every such curve was filed as active; the % refers to the signal ratio). A digest of the protocol: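 FXR-UAS-bla HEK 293T cells carrying a UAS-driven beta-lactamase reporter were plated for 5 h at 37C/5% CO2, then exposed to DMSO-dissolved Tox21 10K compounds for 16 h at 37C. A LiveBLAzer B/G FRET substrate was loaded for 2 h at room temperature before fluorescence reading.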

The nature of assay [15]: qHTS assay to identify small molecule antagonists of the farnesoid-X-receptor (FXR) signaling pathway - cell viability counter screen (AID 743221; active means well fitted cell-killing curve with a large enough effect in the repeat runs, not every such curve was filed as active; further: nearly all actives have a fitted effect of over 50% in size). Put shortly:
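After a 5 h settling period, FXR-bla HEK 293T cells receive compound and chenodeoxycholic acid (50 uM final) and incubate 16 h at 37 C; CellTiter-Glo luminescence, read after 30 min at room temperature, reports cell viability.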

In assay [16] the target is Vitamin D3 receptor (Homo sapiens) (UniProt P11473). Nature of the assay: qHTS assay to identify small molecule agonists of the vitamin D receptor (VDR) signaling pathway (AID 743222; calls by dose curve). A digest of the protocol:
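Agonist mode, beta-lactamase reporter: fluorescence from LiveBLAzer B/G FRET substrate (2 h, room temperature) read after 16 h compound treatment at 37 C of VDR-bla cells, which were pre-incubated 4 h after seeding.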

Assay [17] has the same target. Nature of the assay: qHTS assay to identify small molecule antagonists of the vitamin D receptor (VDR) signaling pathway (AID 743223; active means well fitted inhibition curve with a large enough effect in the signal ratio in the repeat runs, not every such curve was filed as active; the % refers to the signal ratio). A digest of the protocol: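 Reporter line VDR-bla; stimulus 1alpha,25-(OH)2 vitamin D3, 3 nM final; compound co-addition, 16 h 37C/5% CO2; LiveBLAzer B/G substrate 2 h RT; fluorescence intensity.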
For assay [18], the target named is Peroxisome proliferator-activated receptor delta (Homo sapiens) (UniProt Q03181). Nature of the assay: qHTS assay to identify small molecule agonists of the peroxisome proliferator-activated receptor delta (PPARd) signaling pathway (AID 743212; calls by dose curve). Put shortly:
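Beta-lactamase reporter read by fluorescence (LiveBLAzer B/G FRET, 2 h, room temperature). Test agents, in DMSO, incubated at 37 C with PPARd-bla HEK293H cells.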

The target is the same in assay [19]. Put plainly: qHTS assay to identify small molecule antagonists of the peroxisome proliferator-activated receptor delta (PPARd) signaling pathway (AID 743215; active means well fitted inhibition curve with a large enough effect in the signal ratio in the repeat runs, not every such curve was filed as active; the % refers to the signal ratio;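 further: cells stimulated with agonist L165041 at 300 nM final during compound exposure; series mostly up to about 62 µM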). Put shortly:
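Agonist L165041 (300 nM final) added with compound to PPARd-bla HEK293H UAS-bla reporter cells; 17 h incubation at 37 C. Read-out: LiveBLAzer FRET substrate, 2 h at room temperature, fluorescence intensity.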

In assay [20] the target is Peroxisome proliferator-activated receptor gamma (Homo sapiens) (UniProt P37231). Nature of the assay: qHTS assay to identify small molecule antagonists of the peroxisome proliferator-activated receptor gamma (PPARg) signaling pathway (AID 743191; calls by dose curve; further: series mostly up to about 63 µM; nearly all actives have a fitted effect of over 30% in size). A digest of the protocol: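 GeneBLAzer PPARg UAS-bla HEK293H cells carrying a UAS-driven beta-lactamase reporter were plated at 3000 cells/well, preincubated 5 h at 37C, then given compound for 17 h at 37C; LiveBLAzer B/G FRET substrate was read after 1 h at room temperature.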

We go through 9 compounds from PubChem BioAssay (Tox21).

Molecules are shown by their SMILES. Several values for one entry are separate records, joined by “and”; a condition that tells them apart may be missing. Identical values can stand only once. Records with an inconclusive call do not appear. Values without a mark were called inactive. Activity calls are given as the source filed them. Unless noted, the call rests on the fitted dose curve; in most records, active means well fitted curve in the direction sought with a large enough effect in the repeat runs; inconclusive means weak or mixed curves; inactive means no such curve, though single readings can be large; an effect the other way counts as inactive or inconclusive.
On the % scale 0 is the no-effect control and ±100 the full control effect.

Chain of Peroxisome proliferator-activated receptor gamma (Homo sapiens) (P37231 whole entry, looked up): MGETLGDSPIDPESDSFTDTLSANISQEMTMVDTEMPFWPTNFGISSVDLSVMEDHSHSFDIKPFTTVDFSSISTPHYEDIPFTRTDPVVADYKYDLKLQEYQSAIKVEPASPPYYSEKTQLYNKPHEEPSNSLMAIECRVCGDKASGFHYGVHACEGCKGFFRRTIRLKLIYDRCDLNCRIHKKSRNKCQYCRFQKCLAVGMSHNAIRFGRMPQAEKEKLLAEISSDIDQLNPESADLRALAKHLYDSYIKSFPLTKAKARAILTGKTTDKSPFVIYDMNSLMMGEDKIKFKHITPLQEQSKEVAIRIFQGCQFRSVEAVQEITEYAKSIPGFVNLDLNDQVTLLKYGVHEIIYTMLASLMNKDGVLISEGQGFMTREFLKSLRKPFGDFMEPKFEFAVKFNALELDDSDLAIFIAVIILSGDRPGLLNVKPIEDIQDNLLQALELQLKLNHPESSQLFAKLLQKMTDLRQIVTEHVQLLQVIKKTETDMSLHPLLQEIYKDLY
Chain of Vitamin D3 receptor (Homo sapiens) (P11473 whole entry, looked up): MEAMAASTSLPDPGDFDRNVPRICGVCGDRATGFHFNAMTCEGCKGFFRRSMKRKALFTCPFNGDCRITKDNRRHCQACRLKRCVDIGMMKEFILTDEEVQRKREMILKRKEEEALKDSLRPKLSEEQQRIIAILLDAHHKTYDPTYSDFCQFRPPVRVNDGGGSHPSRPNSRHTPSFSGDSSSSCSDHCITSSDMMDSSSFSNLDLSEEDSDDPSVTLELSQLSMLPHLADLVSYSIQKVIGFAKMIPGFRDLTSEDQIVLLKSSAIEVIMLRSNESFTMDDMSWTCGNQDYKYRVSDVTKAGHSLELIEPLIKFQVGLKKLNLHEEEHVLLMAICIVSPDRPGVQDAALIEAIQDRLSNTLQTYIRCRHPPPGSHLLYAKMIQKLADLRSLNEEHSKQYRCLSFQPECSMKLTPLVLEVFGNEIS
Chain of Peroxisome proliferator-activated receptor delta (Homo sapiens) (Q03181 whole entry, looked up): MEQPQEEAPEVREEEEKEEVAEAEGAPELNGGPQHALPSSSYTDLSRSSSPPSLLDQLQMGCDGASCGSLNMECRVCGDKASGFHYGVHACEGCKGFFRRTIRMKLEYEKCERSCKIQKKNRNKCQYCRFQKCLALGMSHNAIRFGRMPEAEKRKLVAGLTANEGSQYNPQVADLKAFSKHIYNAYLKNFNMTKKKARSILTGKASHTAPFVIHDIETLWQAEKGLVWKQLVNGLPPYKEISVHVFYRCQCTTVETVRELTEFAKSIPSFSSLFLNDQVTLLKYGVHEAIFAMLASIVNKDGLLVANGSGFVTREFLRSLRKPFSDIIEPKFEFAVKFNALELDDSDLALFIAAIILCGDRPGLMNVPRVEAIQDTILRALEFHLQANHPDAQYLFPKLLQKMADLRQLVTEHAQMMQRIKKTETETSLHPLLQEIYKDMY
Chain of Aryl hydrocarbon receptor (Homo sapiens) (P35869 whole entry, looked up): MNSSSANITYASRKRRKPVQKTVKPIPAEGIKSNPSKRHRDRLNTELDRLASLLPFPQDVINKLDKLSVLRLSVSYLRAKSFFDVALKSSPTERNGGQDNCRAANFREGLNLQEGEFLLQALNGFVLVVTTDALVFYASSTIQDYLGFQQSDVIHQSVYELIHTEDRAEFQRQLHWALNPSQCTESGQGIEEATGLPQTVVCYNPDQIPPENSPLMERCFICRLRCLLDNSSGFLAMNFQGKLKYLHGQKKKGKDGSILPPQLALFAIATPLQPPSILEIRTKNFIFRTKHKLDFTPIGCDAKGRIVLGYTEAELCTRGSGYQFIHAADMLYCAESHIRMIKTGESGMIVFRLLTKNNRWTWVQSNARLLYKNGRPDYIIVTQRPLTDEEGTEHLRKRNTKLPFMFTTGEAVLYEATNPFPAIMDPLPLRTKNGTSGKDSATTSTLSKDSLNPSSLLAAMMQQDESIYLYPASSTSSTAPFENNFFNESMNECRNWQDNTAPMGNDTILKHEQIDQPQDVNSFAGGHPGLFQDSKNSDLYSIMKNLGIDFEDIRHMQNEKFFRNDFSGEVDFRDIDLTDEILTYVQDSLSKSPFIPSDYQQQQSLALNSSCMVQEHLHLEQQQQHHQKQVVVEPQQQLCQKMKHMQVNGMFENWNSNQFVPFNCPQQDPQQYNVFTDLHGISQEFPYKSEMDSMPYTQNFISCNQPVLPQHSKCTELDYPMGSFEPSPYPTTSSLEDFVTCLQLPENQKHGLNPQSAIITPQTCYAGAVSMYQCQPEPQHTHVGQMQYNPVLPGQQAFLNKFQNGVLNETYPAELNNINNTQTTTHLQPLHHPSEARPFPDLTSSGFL
Chain of Bile acid receptor (Homo sapiens) (Q96RI1 whole entry, looked up): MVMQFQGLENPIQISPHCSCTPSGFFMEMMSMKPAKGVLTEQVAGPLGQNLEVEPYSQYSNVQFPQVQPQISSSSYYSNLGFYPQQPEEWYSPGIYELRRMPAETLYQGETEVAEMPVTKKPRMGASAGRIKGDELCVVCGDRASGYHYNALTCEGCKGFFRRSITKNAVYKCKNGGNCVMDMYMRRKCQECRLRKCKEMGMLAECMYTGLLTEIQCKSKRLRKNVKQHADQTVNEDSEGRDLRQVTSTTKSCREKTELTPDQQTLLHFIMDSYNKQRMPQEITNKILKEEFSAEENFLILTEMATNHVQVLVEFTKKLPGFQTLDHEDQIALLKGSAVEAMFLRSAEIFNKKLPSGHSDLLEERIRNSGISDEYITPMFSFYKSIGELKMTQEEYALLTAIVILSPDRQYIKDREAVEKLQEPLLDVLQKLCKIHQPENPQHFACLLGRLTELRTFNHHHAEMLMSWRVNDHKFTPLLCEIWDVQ

Regarding `CC(=O)c1ccccc1O`, the Potency result in assay [1], in [2], in assay [3], in [6], in [7] and in [10] was “inactive” in each case. Moreover, the Potency entry in [11], in [13] and in assay [15] was “inactive” each time. For the same compound, the result in [4], in assay [5], in assay [8], in assay [9], in [12] and in assay [14] was inactive. Also, the outcome in [16] and in assay [17] was inactive.
On to `O=c1cc(-c2ccccc2)oc2ccccc12`, for which the Potency result in assay [1], in assay [3], in [7], in assay [10], in assay [11] and in assay [19] was “inactive” throughout. The Potency entry in assay [15] is “inactive”. Moreover, the Potency in [2] was 24.3 µM (active) and 5.91 µM (active). The result in assay [4], in [5], in [8], in [9], in [18] and in assay [16] was inactive. Besides, the compound was called inactive in assay [17].
For `CC(C)(C)c1nnc(NS(=O)(=O)c2ccccc2)s1`, the Potency result in [1], in assay [2], in assay [3], in assay [7], in assay [10] and in assay [11] was “inactive” in each case. Also, the Potency entry in assay [19], in assay [13] and in assay [15] was “inactive” each time. The compound was called inactive in [4], in assay [5], in assay [8], in [9], in assay [18] and in assay [16]. Further, the call in assay [17] was inactive.
Consider `O=[N+]([O-])c1ccc(F)cc1F`, for which the Potency result in assay [1], in assay [2], in assay [3], in assay [7], in assay [10] and in assay [11] was “inactive” throughout. Also, the Potency entry in assay [19], in assay [13] and in assay [15] was “inactive” throughout. Further, the outcome in assay [4], in [5], in assay [8], in [9], in assay [18] and in [16] was inactive. Also, in assay [17], the result was inactive.
Consider `Nc1nc2c(ncn2COC(CO)CO)c(=O)[nH]1`, for which the Potency result in [1], in assay [2], in [3], in assay [20], in assay [6] and in [7] was “inactive” in each case. Besides, the Potency entry in assay [10], in assay [11], in assay [19], in assay [13] and in assay [15] was “inactive” in each case. For the same compound, the compound was classed as inactive in assay [5], in [8], in assay [9], in assay [18], in [16] and in assay [17].
Consider `O=c1cc(CO)occ1O`, for which the Potency result in assay [1], in assay [2], in assay [3], in assay [20], in [6] and in assay [7] was “inactive” in each case. In addition, the Potency result in [10], in assay [11], in assay [19], in [13] and in assay [15] was “inactive” throughout. The result in assay [5], in [8], in assay [9], in assay [18], in [16] and in [17] was inactive.
Turning to `C/C=C(\C)C#N`, the Potency entry in assay [1], in assay [2], in assay [3], in assay [7], in assay [10] and in assay [11] was “inactive” throughout. The Potency result in assay [13] and in assay [15] was “inactive” each time. The result in assay [4], in assay [8], in assay [9], in [18], in assay [16] and in assay [17] was inactive.
Turning to `C[C@](N)(Cc1ccc(O)cc1)C(=O)O`, the Potency result in [1], in [2] and in [3] was “inactive” each time. In addition, the compound was classed as inactive in assay [4]. The activity change, negative = cytotoxicity in assay [5] is 4.13% [at 5.95 µM]; in [8] it was 1.38% [at 5.95 µM]; in assay [10], 3.74% [at 5.95 µM]; in assay [15], -5.83% [at 5.95 µM]. The values for the activation in assay [6], in assay [9] and in [14] were 6.12% [at 8.36 µM], 0.673% [at 5.95 µM] and 1.44% [at 5.95 µM], respectively. For the same compound, the viability change, negative = cytotoxic in assay [7] was -15% [at 8.36 µM]; in [11] it was 17.6% [at 6.26 µM]; in assay [13] it was 17.1% [at 5.95 µM]. In assay [12], the activity change, negative = inhibition is 3.49% [at 5.95 µM].
On to `C=CCCCCCCCCC=O`, for which the Potency result in assay [1], in assay [2], in [3], in assay [7], in [11] and in assay [19] was “inactive” each time. In addition, the Potency entry in assay [13] and in assay [15] was “inactive” each time. Besides, the result in assay [4], in assay [5], in assay [8], in assay [9] and in assay [17] was inactive.
